Measurements reported in the supplement of paper PMC10849652.
The full data set covers some 8,800 targets. This sample favours those with a hit. About 0.5% of all pairs of compound and target were hits. Unmarked numbers belong to inactive results.

Experiments:
Assay in all cases: log2 fold change, soluble protein after heating vs DMSO (PISA); higher = thermal stabilisation; K562 lysate, 10 uM; active = over 0.2 and 3.5 SD of the protein, either way, in both replicates (recomputed)
[1] = compound: NCC(=O)Nc1ccc(-n2nc(C(F)(F)F)cc2-c2ccc3c(ccc4ccccc43)c2)cc1
Summary of the method: (§1)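 Quantification was by TMTpro 16plex LC-MS/MS with equalised channel sums, applied to the supernatant after 21,000xg for 90 min. Samples were crude K562 extract at 1 mg/mL protein in PBS pH 7.4 with 1 mM MgCl2, treated with 10 μM compound for 30 min, heated for 3 min across 48°C-58°C, pooled and brought to 0.5% NP-40 at 4°C. Values are log-two fold changes in thermal stability relative to solvent controls, from duplicates.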

vorinostat = compound: O=C(CCCCCCC(=O)Nc1ccccc1)NO [vorinostat]
Summary of the method: as §1

silmitasertib = compound: O=C(O)c1ccc2c(c1)nc(Nc1cccc(Cl)c1)c1ccncc12 [silmitasertib]
Summary of the method: as §1

[2] = compound: O=C1NC(=O)C(c2cnc3ccccn23)=C1c1cn2c3c(cc(F)cc13)CN(C(=O)N1CCCCC1)CC2
Summary of the method: as §1

entospletinib = compound: c1cn2cc(-c3ccc4cn[nH]c4c3)nc(Nc3ccc(N4CCOCC4)cc3)c2n1 [entospletinib]
Summary of the method: as §1

UniProt Q9BUV8, sequence (Q9BUV8 whole entry, looked up): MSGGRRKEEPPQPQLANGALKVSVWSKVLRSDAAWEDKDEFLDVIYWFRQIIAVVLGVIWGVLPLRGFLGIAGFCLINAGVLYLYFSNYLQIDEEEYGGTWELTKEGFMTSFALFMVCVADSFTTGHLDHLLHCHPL
UniProt P58004, sequence (P58004 whole entry, looked up): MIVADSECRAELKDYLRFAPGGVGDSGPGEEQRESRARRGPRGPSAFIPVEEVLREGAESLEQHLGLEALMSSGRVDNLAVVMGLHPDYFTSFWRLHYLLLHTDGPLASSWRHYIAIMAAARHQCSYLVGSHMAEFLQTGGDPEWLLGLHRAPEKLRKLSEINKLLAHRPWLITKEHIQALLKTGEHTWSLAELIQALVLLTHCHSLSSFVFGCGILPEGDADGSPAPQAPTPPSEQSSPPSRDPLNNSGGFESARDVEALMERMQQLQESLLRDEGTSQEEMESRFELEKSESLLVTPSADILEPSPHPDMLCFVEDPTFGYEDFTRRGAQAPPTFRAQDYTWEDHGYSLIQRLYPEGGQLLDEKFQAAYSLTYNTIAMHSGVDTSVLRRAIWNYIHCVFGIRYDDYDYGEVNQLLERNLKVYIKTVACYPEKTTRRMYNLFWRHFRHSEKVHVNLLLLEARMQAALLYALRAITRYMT
UniProt Q96DM3, sequence (Q96DM3 whole entry, looked up): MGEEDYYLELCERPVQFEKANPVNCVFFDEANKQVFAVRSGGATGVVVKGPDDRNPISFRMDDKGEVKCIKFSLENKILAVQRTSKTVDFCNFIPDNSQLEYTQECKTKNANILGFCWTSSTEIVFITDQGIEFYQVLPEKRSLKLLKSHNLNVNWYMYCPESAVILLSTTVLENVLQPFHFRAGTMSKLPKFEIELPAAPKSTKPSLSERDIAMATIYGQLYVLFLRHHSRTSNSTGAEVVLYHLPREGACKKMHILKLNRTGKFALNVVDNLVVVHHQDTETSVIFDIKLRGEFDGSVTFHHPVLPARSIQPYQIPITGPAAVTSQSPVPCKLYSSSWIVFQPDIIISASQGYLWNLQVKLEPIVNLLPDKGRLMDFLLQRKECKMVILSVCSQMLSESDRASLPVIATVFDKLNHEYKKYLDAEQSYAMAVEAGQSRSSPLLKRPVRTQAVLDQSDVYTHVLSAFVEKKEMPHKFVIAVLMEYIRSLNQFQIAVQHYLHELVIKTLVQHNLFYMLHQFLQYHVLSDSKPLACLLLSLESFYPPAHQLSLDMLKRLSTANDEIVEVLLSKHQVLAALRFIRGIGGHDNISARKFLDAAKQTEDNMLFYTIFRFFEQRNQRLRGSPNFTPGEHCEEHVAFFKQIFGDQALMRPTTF
UniProt P19793, sequence (P19793 whole entry, looked up): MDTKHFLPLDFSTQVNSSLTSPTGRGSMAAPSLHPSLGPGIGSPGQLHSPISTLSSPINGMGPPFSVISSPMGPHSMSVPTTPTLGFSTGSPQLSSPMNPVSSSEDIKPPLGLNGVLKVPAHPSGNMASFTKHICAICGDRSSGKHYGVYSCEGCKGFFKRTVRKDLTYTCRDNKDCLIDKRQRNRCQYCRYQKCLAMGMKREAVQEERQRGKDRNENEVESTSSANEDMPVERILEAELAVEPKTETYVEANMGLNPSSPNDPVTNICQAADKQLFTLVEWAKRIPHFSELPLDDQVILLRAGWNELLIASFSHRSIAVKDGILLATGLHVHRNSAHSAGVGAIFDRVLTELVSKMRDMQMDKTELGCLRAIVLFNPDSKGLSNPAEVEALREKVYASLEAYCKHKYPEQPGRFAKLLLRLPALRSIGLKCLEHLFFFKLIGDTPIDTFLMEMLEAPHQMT
UniProt Q9BWG6, sequence (Q9BWG6 whole entry, looked up): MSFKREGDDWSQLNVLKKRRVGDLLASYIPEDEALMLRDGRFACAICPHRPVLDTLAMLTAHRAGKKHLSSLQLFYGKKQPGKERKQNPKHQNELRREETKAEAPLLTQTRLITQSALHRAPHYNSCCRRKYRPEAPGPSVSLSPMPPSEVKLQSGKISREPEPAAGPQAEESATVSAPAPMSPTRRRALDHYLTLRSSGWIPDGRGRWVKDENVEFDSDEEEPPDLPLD
UniProt O75446, sequence (O75446 whole entry, looked up): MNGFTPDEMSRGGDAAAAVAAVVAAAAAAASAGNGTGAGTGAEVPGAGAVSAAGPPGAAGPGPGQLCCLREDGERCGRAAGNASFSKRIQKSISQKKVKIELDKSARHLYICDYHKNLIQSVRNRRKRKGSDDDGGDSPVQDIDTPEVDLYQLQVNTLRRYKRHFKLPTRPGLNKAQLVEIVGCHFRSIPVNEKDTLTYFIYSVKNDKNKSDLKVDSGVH
UniProt O14730, sequence (O14730 whole entry, looked up): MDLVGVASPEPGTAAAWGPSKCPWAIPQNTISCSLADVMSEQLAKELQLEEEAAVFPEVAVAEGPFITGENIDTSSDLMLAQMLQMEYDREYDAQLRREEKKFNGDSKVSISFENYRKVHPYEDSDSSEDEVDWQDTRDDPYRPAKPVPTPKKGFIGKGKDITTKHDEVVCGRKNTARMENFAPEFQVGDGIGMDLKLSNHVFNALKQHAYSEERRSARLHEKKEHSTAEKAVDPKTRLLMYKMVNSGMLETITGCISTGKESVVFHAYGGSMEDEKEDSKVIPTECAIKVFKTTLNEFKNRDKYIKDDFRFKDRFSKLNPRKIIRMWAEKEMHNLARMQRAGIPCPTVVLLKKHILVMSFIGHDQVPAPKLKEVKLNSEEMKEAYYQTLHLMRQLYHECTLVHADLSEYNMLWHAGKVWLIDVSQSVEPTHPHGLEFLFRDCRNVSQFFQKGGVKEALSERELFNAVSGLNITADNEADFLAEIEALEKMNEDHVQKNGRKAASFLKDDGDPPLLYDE
UniProt Q9P0P0, sequence (Q9P0P0 whole entry, looked up): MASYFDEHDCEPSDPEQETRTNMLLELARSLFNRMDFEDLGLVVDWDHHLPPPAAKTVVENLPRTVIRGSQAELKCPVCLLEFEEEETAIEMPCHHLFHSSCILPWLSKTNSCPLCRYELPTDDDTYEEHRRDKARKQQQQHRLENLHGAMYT
UniProt Q13464, sequence (Q13464 whole entry, looked up): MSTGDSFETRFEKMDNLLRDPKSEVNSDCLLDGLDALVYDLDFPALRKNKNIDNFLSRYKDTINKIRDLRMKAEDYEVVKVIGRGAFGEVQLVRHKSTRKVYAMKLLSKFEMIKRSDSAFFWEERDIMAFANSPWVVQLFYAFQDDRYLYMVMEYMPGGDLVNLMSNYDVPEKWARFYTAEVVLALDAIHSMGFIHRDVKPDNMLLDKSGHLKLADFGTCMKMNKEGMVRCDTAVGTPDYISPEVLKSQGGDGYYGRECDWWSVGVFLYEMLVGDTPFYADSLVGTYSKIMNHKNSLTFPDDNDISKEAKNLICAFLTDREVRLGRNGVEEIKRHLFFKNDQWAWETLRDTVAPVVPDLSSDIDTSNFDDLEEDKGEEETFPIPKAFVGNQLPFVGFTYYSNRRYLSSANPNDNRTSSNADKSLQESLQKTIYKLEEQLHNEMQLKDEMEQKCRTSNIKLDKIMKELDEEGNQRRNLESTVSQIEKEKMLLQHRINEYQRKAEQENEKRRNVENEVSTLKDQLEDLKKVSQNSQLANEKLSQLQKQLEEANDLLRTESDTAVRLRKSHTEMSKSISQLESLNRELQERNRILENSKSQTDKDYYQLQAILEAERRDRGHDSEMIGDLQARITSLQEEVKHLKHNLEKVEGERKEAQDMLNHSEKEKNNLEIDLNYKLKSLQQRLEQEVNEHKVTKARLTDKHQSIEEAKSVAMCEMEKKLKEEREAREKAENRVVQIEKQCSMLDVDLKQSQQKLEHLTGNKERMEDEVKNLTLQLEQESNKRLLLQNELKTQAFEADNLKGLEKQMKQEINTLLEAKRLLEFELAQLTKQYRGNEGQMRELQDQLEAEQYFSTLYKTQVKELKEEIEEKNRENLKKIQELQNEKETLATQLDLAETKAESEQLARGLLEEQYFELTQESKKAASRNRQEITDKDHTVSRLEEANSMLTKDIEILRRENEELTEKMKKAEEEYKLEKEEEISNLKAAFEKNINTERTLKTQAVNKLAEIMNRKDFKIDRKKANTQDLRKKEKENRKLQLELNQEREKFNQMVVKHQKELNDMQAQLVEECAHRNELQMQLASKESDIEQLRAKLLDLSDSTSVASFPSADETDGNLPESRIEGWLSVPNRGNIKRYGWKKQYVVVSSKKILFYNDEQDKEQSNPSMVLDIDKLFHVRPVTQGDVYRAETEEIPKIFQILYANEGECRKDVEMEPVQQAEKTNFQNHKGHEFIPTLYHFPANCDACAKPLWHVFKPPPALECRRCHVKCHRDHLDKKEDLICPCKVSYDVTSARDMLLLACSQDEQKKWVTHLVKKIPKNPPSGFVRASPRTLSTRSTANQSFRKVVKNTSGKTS
UniProt Q8TEB9, sequence (Q8TEB9 whole entry, looked up): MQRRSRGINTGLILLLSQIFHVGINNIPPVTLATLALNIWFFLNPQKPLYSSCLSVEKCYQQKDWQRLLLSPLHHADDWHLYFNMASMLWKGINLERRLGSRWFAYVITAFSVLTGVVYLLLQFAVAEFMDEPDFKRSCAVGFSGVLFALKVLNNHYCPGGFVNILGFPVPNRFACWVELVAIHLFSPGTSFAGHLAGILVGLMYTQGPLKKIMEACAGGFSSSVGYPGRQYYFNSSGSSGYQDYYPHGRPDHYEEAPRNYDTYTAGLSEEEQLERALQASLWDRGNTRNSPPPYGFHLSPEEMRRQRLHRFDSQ

Target | log2 fold change [1] | log2 fold change (vorinostat) | log2 fold change (silmitasertib) | log2 fold change [2] | log2 fold change (entospletinib)
RMC1 (UniProt Q96DM3) | 0.008 | -0.391 (active) | 0.017 | -0.013 | 0.037
ROCK1 (UniProt Q13464) | 0 | -0.211 (active) |  | -0.017 | -0.016
RXRA (UniProt P19793) |  | -0.154 | 0.07 | -0.08 | 
SCNM1 (UniProt Q9BWG6) |  | -0.13 | -0.102 | -0.082 | 0.092
RAB5IF isoform 5 (UniProt Q9BUV8) | -0.039 | -0.039 | -0.007 |  | -0.015
SAP30 (UniProt O75446) | 0.001 |  |  | -0.024 | -0.022
RAD54L (UniProt Q92698) |  | -1.06 (active) | 0.065 |  | 
RIOK3 (UniProt O14730) | -0.024 | -0.605 (active) | -0.017 | -0.024 | -0.004
RNF181 (UniProt Q9P0P0) | -0.014 | 0.101 | -0.019 | -0.023 | -0.24 (active)
SESN2 (UniProt P58004) | 0.006 | -0.367 (active) | 0.066 | 0.022 | 0.073
RHBDD1 (UniProt Q8TEB9) | -0.162 |  |  |  | 0.036
